From PubChem BioAssay
BAZ2B block: qHTS Assay for Inhibitors of BAZ2B | Bromodomain adjacent to zinc finger domain protein 2B (Homo sapiens), Q9UIF8 | AlphaScreen BAZ2B-H3K14Ac peptide displacement | Potency, µM (series often up to 114 µM), without a hit: at the highest dose activity change, negative = inhibition, actives largely listed as inhibitors | 4.4% of 360,000 active | AID 504333, 2011; further: on the % scale 0 is the no-effect control and ±100 the full control effect; nearly all actives have a fitted effect of over 60% in size
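Compounds, titrated to a top concentration of 110 uM, were incubated 30 min at room temperature with preformed BAZ2B/acetyl-K14 H3 peptide complex (50 nM each). Proximity signal was measured by AlphaScreen after 20 min with beads.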
HP1b binding inh: HTS for Inhibitors of HP1-beta Chromodomain Interactions with Methylated Histone Tails | 0.56% of 390,000 active | AID 540317, 2011 | Chromobox protein homolog 1 (Homo sapiens), P83916 | AlphaScreen HP1-beta / biotin-H3K9me3 peptide binding | Potency, µM (highest dose often 114 µM), without a hit: top-dose activity change, negative = inhibition, most hits filed as inhibitors; further: nearly all actives have a fitted effect of over 70% in size
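AlphaScreen: HP1-beta (50 nM) preformed 30 min with biotin-H3(1-18)K9me3 peptide (50 nM) in PBS pH 7.4, 0.01% Tween-20. Compound added for 30 min at RT, then streptavidin donor/nickel chelate acceptor beads (10 ug/mL) for 30 min.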
Sfp inh: qHTS Assay for Inhibitors of Bacillus subtilis Sfp phosphopantetheinyl transferase (PPTase). 4'-phosphopantetheinyl transferase ffp (Bacillus subtilis), Q9F4F7. Biochemical Sfp PPTase activity, qHTS. 3.5% of 310,000 active. Potency, µM, for inactives: largest response in the series, negative = inhibition, most hits filed as inhibitors;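 further: the enzyme is Sfp with the accession as filed and its product quenches rhodamine fluorescence; 0% = enzyme reaction without inhibitor and -100% = no enzyme wells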
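After 15 min at room temperature with compound, 15 nM Sfp received 5 uM rhodamine-CoA plus 12.5 uM BHQ-2-ybbR (50 mM Hepes pH 7.6, 10 mM MgCl2). Rate came from the fluorescence difference over 30 min, ex 525/em 598 nm.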
L3MBTL1 block: qHTS Assay for the Inhibitors of L3MBTL1 | AlphaScreen L3MBTL1–H3K9me1 peptide binding | Potency, µM (highest dose often 57.1 µM), without a hit: at the top dose activity, negative = inhibition, usual class: inhibitors | 0.66% of 230,000 active | AID 485360, 2010; further: on the % scale 0 is the no-effect control and ±100 the full control effect; nearly all actives have a fitted effect of over 60% in size
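Displacement of a biotinylated histone H3(1-15) peptide monomethylated at Lys9 (75 nM) from L3MBTL1 (50 nM) was measured by AlphaScreen after a 30 min room-temperature compound incubation; cefsulodin titration served as intraplate control.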
G9a inh: qHTS Assay for Inhibitors of Histone Lysine Methyltransferase G9a. G9a H3K9 monomethylation, AlphaScreen, 2 h. Potency, µM (titrated, usually from 102 µM), inactives show top-dose activity, negative = inhibition, usual class: inhibitors. 8.8% of 350,000 active. AID 504332, 2011; further: on the % scale 0 is the no-effect control and ±100 the full control effect; nearly all actives have a fitted effect of over 75% in size
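Compounds were preincubated with 20 nM G9a for 15 min, after which biotinylated H3K9 peptide (500 nM) and SAM (20 uM) started a 2 h room-temperature reaction. Monomethylated product was quantified by antibody-based AlphaScreen chemiluminescence.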
JMJD2A Tudor inh: qHTS Assay for Inhibitors of JMJD2A-Tudor Domain. Potency, µM (series often up to 114 µM), inactives show at the highest dose activity change, negative = inhibition, most hits filed as inhibitors. AlphaScreen JMJD2A-Tudor / H3K4me3 peptide binding. 4.4% of 390,000 active. Lysine-specific demethylase 4A (Homo sapiens), O75164; further: on the % scale 0 is the no-effect control and ±100 the full control effect; nearly all actives have a fitted effect of over 50% in size
* hit, by the source's call; ? = inconclusive; . = no result given; [ ] = another dose, or the depositor's remark. The list is not random: actives were taken first. Their share in the collection is about 12%. The call rests on the fitted dose curve; in most records, active means well fitted curve in the direction sought with a large enough effect; inconclusive means small, poorly fitted or top-dose-only effect, or another doubt; inactive means no such curve, though single readings can be large; an effect the other way counts as inactive or inconclusive. Potency means the concentration at half of the fitted maximal effect.

SMILES	BAZ2B block	HP1b binding inh	Sfp inh	L3MBTL1 block	G9a inh	JMJD2A Tudor inh
O=C(CSc1nc2ncc(Cl)cc2[nH]1)Nc1cccc(F)c1	-23%	36%	12%	.	50µM*	-20%
CC(C)CN(C(=O)CC1OC(=O)c2ccccc21)c1c(N)n(Cc2ccccc2)c(=O)[nH]c1=O (stereo not drawn)	10%	39%	.	-1%	56µM*	-1%
O=C(CC1S/C(=N/N=C2CCCCCC2)NC1=O)Nc1ccc(Br)cc1F (stereo not drawn)	17%	17%	18%	.	56%	-26%
CSCCC(NC(=O)c1ccco1)C(=O)N1CCCC(C(F)(F)F)C1 (stereo not drawn)	9%	43%	.	-3%	-3%[12.7 µM]	-11%
Cc1ccc(/C=C(/C#N)C(=O)NC(C)c2ccccc2)o1 (stereo not drawn)	-1%	23%	22µM*	1%	37%[59 µM]	-11%
c1cncc(-c2nc(NCC3COc4ccccc4O3)c3ccccc3n2)c1 (stereo not drawn)	-32%	1%	?	.	50µM*	22%[11.4 µM]
c1ccc(Cn2nnc3c(N4CCCC4)ncnc32)cc1	8%	11%	-13%	-4%	9%	-10%
O=C1CCCN2N=C(SCC(=O)Nc3cccc(C(F)(F)F)c3)SC2=N1	3%	5%	17%	.	35%	-8%
CN(Cc1ccccc1)C(=O)c1ccc(NC(=O)Cc2cccc(NC(=O)C3CCN(C(=O)C4CCCC4)CC3)c2)cc1	12%	33%	.	0%	3%[0.501 µM]	-10%
Cc1ccc(OCc2n[nH]c(=S)n2-c2ccccc2)cc1C	-10%	9%	-1%	-1%	.	-17%
O=C(O)C1OC(Oc2cc3oc(-c4ccccc4)cc(=O)c3c(O)c2O)C(O)C(O)C1O (stereo not drawn)	-5%	-1%	8.9µM*	?	40µM*	20µM*
COC1(OC)C(=N/O)/C(=N\O)CCC1O (stereo not drawn)	?	6%	-7%	.	11µM*	-31%
Cc1nc2ccccn2c1C(=O)Nc1ccc(Cl)cc1	-8%	-19%	17%	.	19%	-19%
CN(C)c1ccc(C(=O)Nc2cccc(-c3nc4cccnc4s3)c2)cc1	-5%	42%	.	.	-41%[59 µM]	-8%
N=C1/C(=C\c2ccc(-c3cccc(C(=O)O)c3)o2)C(=O)N=C2SC=C(c3ccccc3)N12	22µM*	?	1%	22µM*	11µM*	-21%[11.4 µM]
COC1=NC(=C(c2ccccc2)c2ccccc2)OC1=O	.	32%	.	.	.	-10%
CCOc1cc(/C=C2\N=C(C)OC2=O)cc(Cl)c1OCC(=O)OC	.	-20%	.	.	.	-10%
O=C(/C=C/c1ccc(-c2ccccc2[N+](=O)[O-])o1)c1ccc(F)cc1	22µM*	?	5%	-29%	35µM*	?
Cc1ccc(-n2nc3c(N4CCC(C(=O)NCc5ccc(C)o5)CC4)nnc(C)c3c2C)cc1	50µM*	42%	-10%	.	?	45µM*
CCOc1ccsc1C(=O)OC	6%	22%	10%	5%	32%	-20%
COc1cc2[nH]c(=S)nc(NCc3cccnc3)c2cc1OC	-18%	64%	-28%	.	45µM*	-5%
CCOC(=O)c1c(NC(=O)c2ccccc2)sc2c(O)c(CN(CC)CC)ccc12	-8%	-5%	1%	-6%	50µM*	-22%
COc1ccc(OC)c(NC(=O)Cc2csc(NC(=O)Nc3ccccc3OC)n2)c1	0%	-21%	.	-16%	45µM*	?
COc1ccc(CCNC(=O)c2cc(C3CC3)on2)cc1OC	-17%	30%	1%	-4%	21%	-3%[11.4 µM]
